A selection: hits, their analogues and other compounds. The true share with any hit is near 1.3%.
Gli-Sufu block: antagonists of Gli-Sufu signaling | AID 588413 | inhibition, % at 5 µM | Sufu-KO-LIGHT fibroblasts, Gli luciferase reporter luminescence | 340,000 tested, 0.74% active;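 active means inhibition above about 55%, limit read from the data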;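 further: 0% = DMSO-treated cells and 100% = wells with medium but no cells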
SRC3 inh: human NCOA3 inhibition; AID 588352; Q9Y6Q9; 360,000 tested, 0.17% active; HEK293 GAL4-SRC3 luciferase reporter, luminescence; inhibition, % at 3.6 µM;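 active means inhibition above a per-campaign cutoff, the mean of all compounds plus 3 SD, cut at about 60% in these data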;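 further: 0% = DMSO-treated cells and 100% = gossypol-treated cells at 36 µM; higher means less SRC3-driven luciferase light from the GAL4 reporter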
SRC2 inh: human SRC2 (NCOA2) inhibition. Q15596. HEK293 GAL4-SRC2 luciferase reporter, luminescence. inhibition, % at 9 µM. 370,000 tested, 0.17% active;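 active means inhibition above the mean inhibition of all tested compounds plus 3 SD, set per campaign, cut at about 52% in these data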;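 further: 0% = DMSO treated cells and 100% = cells given Gossypol at 36 µM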
COUP-TFII inh: blocks human COUP-TFII nuclear receptor | P24468 | HEK293T NGFI-A luciferase reporter, luminescence | inhibition, % at 8.6 µM | 370,000 tested, 0.7% active | AID 686940;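 active means inhibition above a per-plate cutoff, mean inhibition of test wells between control levels plus 3 SD, cut at about 38% in these data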;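 further: cells cotransfected with COUP-TFII expression vector driving the NGFI-A reporter; 0% = median of COUP-TF2 test wells and 100% = reporter-only cells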
NCOA1 inh: human NCOA1 inhibition; HEK293 GAL4-SRC1 luciferase reporter, luminescence; inhibition, % at 3.6 µM; AID 588354; Q15788; 360,000 tested, 0.12% active;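 active means inhibition above the campaign mean plus 3 SD, with each screening campaign given its own cutoff, cut at about 60% in these data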;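 further: 0% = DMSO treated cells and 100% = gossypol at 36 µM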
NR5A2 inv ag: NR5A2 inverse agonism in reporter assay | 360,000 tested, 0.13% active | HEK293T StAR-luciferase reporter, LRH-1 transfected, 24 h | O00482 | inhibition, % at 3.6 µM | AID 602396;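 active means inhibition above the mean inhibition of all tested compounds plus 3 SD, cut at about 73% in these data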;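 further: 0% = DMSO wells and 100% = reporter-only cells lacking LRH-1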
VP16 Luc counter: counter-screen for COUP-TFII antagonists: inhibitors of VP16 | shares compounds with COUP-TFII inh | HEK293 Gal4-VP16 luciferase reporter, luminescence | inhibition, % at 8.5 µM | 2,500 tested, 25% active | AID 687007; in the data active means inhibition above about 13%
NR2F2 inh conf: COUP-TFII (NR2F2) inhibition, confirmation assay; 2,500 tested, 45% active; HEK293 NGFI-A luciferase reporter, luminescence; inhibition, % at 8.5 µM; shares compounds with COUP-TFII inh;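 active means mean inhibition over three repeats above a set limit taken from the earlier primary screen, cut at about 38% in these data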;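 further: 100% = cells given the luciferase reporter alone without the COUP-TF2 vector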
An asterisk follows results filed as active; . = no result given.

SMILES	Gli-Sufu block	SRC3 inh	SRC2 inh	COUP-TFII inh	NCOA1 inh	NR5A2 inv ag	VP16 Luc counter	NR2F2 inh conf
CCOC(=O)[C@]12Cc3cc(C)ccc3[C@H]1N(C(C)C)C(=O)c1ccccc12	.	.	20.6	0.3	.	8.6	.	.
N#CCC[C@H]1CC[C@]2(CCCN(Cc3ccccn3)C2)O1	.	.	-3.8	-6.0	.	.	.	.
Cc1ccccc1-[n+]1c(-c2ccccc2)cc(-c2ccccc2)cc1-c1ccccc1	76.7*	66.6*	29.8	68.4*	43.8	69.8	22.2*	76.9*
C[C@H]1CNCCN1c1ccc(N2CC[C@@H](O)C2)c(C#N)c1	.	.	4.7	-20.6	.	.	.	.
COC(=O)C1=C(c2ccc(-c3ccccc3)c(F)c2)C[C@@H]2CC[C@H]1N2C(=O)N1CCCC1	26.2	12.5	18.6	66.9*	5.3	39.7	-4.6	47.1*
Cc1ccccc1CN1Cc2cnnn2-c2ccccc2C1C#N (stereo not given)	-2.4	13.7	48.4	39.4*	19.1	-16.6	4.9	1.7
O=C(Nc1ccncc1)c1cccn(Cc2ccccc2)c1=O	33.3	16.4	13.8	65.8*	13.9	38.4	-4.7	51.2*
CC(=O)OC1CC(OC2C(O)CC(OC3C(O)CC(OC4CCC5(C)C(CCC6C5CCC5(C)C(C7=CC(=O)OC7)CCC65O)C4)OC3C)OC2C)OC(C)C1OC1OC(CO)C(O)C(O)C1O (stereo not given)	-5.4	89.3*	60.3*	76.5*	91.5*	98.8*	56.4*	77.7*
COc1ccc2c(c1)C13CCN4CC5=CCOC6CC(=O)N2C1C6C5CC43 (stereo not given)	.	5.7	-17.7	-2.9	9.4	6.5	.	.
CC(C)c1oc(=O)cc2c1[C@@H](O)[C@H]1OC(=O)[C@@]3(C)CC[C@@H](O)[C@@]2(C)C13 (stereo not given in full)	20.4	61.9*	-48.5	42.2*	25.0	72.3	-18.2	31.4
O=C(COC(=O)c1cc(Br)cc(Br)c1O)NC12CC3CC(CC(C3)C1)C2	.	-1.9	4.6	7.8	20.9	20.6	.	.
C=C1C(=O)O[C@@H]2C[C@@H](C)[C@@H]3C=CC(=O)[C@@]3(C)[C@@H](OC(=O)CC(=O)O[C@H]3[C@@H]4C(=C)C(=O)O[C@@H]4C[C@@H](C)[C@@H]4C=CC(=O)[C@]43C)[C@H]12	93.2*	74.1*	93.5*	97.9*	66.3*	87.5*	96.4*	108.6*
COC(=O)c1ccc(NC(=O)CSc2nc3ccc(N4C(=O)C5C6C=CC(C6)C5C4=O)cc3s2)cc1 (stereo not given)	17.8	34.3	49.9	64.4*	-15.0	38.6	-24.6	36.9
Cc1cccc(C(C)c2cnc[nH]2)c1C (stereo not given)	.	.	18.0	0.6	.	.	.	.
CCC1CN2CCc3cc(OC)c(OC)cc3C2CC1CC1NCCc2c1[nH]c1ccc(O)cc21 (stereo not given)	86.5*	94.6*	69.2*	91.5*	95.9*	98.4*	24.2*	90.5*
COc1cccc(NC2=NCCS2)c1	.	.	-18.1	4.7	.	.	.	.
COCCNC(=O)N1[C@H]2CC[C@@H]1C(C(=O)OC)=C(c1ccc(-c3ccccc3)c(F)c1)C2	-12.2	26.4	18.5	49.7*	21.1	25.4	3.5	32.4
O=[N+]([O-])c1ccc(-[n+]2c(-c3ccccc3)cc(-c3ccccc3)cc2-c2ccccc2)cc1	7.4	9.4	-10.3	13.9	4.8	13.0	.	.
